Results as given in PubChem BioAssay AID1159580 (chemical genetic matrix, 2015).
The whole screen tested about 5,500 compounds, of which about 2,000 (36%) were called active. Inconclusive results (about 18%) are left out. Rule as the data show it: active = normalized growth mostly below about 0.91 (no sharp cut-off); inconclusive = no clear call, values can overlap the other calls; inactive = mostly above about 0.92. This is one part of the list.

Assay: chemical genetic growth profiling, strain panel (AID 1159580);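 also: tested at 20 µM; growth read once vehicle control cultures reached saturation at 30 °C; 1 = growth at the plate median or of vehicle wells; lower values mean less growth of the strain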
Settings: S. cerevisiae deletion strains, growth OD

Measured: normalized growth

CC(=O)Oc1c(-c2ccccc2)oc2c(CC=C(C)C)c3c(c(OC(C)=O)c2c1=O)C=CC(C)(C)O3
active: locus YAL030W, strain snc1, stronger effect = lower value 1.09 [resistant] | locus YDL040C, strain nat1, stronger effect = lower value 1.09 [resistant] | locus YDR101C, strain arx1, stronger effect = lower value 1.09 [resistant] | locus YDR162C, strain NBP2, stronger effect = lower value 0.828 | locus YDR502C, strain sam2, stronger effect = lower value 1.11 [resistant] | locus YER015W, strain faa2, stronger effect = lower value 1.08 [resistant] | locus YER016W, strain bim1, stronger effect = lower value 1.1 [resistant] | locus YER110C, stronger effect = lower value 1.11 [resistant] | locus YGL248W, strain PDE1, stronger effect = lower value 0.845 | locus YGR252W, strain gcn5, stronger effect = lower value 1.59 [resistant] | locus YHR094C, strain hxt1, stronger effect = lower value 1.16 [resistant] | locus YHR129C, strain ARP1, stronger effect = lower value 0.881 | locus YHR200W, strain rpn10, stronger effect = lower value 1.09 [resistant] | locus YIL066C, strain RNR3, stronger effect = lower value 0.788 | locus YIL073C, strain SPO22, stronger effect = lower value 0.586 | locus YJL095W, strain BCK1 (second series), stronger effect = lower value 1.09 [resistant] | locus YKL190W, strain CNB1, stronger effect = lower value 0.906 | locus YKR001C, strain vps1, stronger effect = lower value 1.21 [resistant] | locus YKR091W, strain srl3, stronger effect = lower value 1.14 [resistant] | locus YLL026W, stronger effect = lower value 1.07 [resistant] | locus YLL041C, strain sdh2, stronger effect = lower value 1.09 [resistant] | locus YLR058C, strain SHM2, stronger effect = lower value 0.891 | locus YLR384C, strain iki3, stronger effect = lower value 1.1 [resistant] | locus YLR418C, strain cdc73, stronger effect = lower value 1.17 [resistant] | locus YML016C, strain PPZ1, stronger effect = lower value 0.874 | locus YML032C, strain rad52, stronger effect = lower value 1.14 [resistant] | locus YML124C, strain tub3, stronger effect = lower value 1.07 [resistant] | locus YMR078C, strain ctf18, stronger effect = lower value 1.14 [resistant] | locus YMR129W, stronger effect = lower value 1.12 [resistant] | locus YOL147C, strain pex11, stronger effect = lower value 1.09 [resistant] | locus YOR061W, strain CKA2, stronger effect = lower value 0.782 | locus YOR070C, strain gyp1, stronger effect = lower value 1.16 [resistant] | locus YOR136W, strain idh2, stronger effect = lower value 1.11 [resistant] | locus YOR144C, strain elg1, stronger effect = lower value 1.08 [resistant] | locus YPL240C, strain hsp82, stronger effect = lower value 1.1 [resistant] | locus YPR141C, strain kar3, stronger effect = lower value 1.09 [resistant] | locus YPR163C, strain tif3, stronger effect = lower value 1.14 [resistant]
inactive: locus YAL021C, strain ccr4, stronger effect = lower value 1.06 | locus YAL026C, strain drs2, stronger effect = lower value 1.02 | locus YBL061C, strain skt5, stronger effect = lower value 1 | locus YBR009C, strain hhf1, stronger effect = lower value 1.09 | locus YBR021W, strain FUR4, stronger effect = lower value 1.05 | locus YBR023C, strain chs3, stronger effect = lower value 1.01 | locus YBR171W, strain sec66, stronger effect = lower value 1.01 | locus YBR229C, strain ROT2, stronger effect = lower value 0.923 | locus YBR231C, strain swc5, stronger effect = lower value 1.02 | locus YBR279W, strain paf1, stronger effect = lower value 0.995 | locus YCL011C, strain gbp2, stronger effect = lower value 1.09 | locus YCL016C, strain dcc1, stronger effect = lower value 1.05 | locus YCL029C, strain bik1, stronger effect = lower value 1.01 | locus YCL061C, strain MRC1, stronger effect = lower value 1.02 | locus YCL069W, strain vba3, stronger effect = lower value 1.01 | locus YCR088W, strain abp1, stronger effect = lower value 1.01 | locus YDL005C, strain med2, stronger effect = lower value 1.01 | locus YDL035C, strain GPR1, stronger effect = lower value 0.875 | locus YDL074C, strain BRE1, stronger effect = lower value 0.93 | locus YDL101C, strain DUN1, stronger effect = lower value 0.944 | locus YDL185W, strain tfp1, stronger effect = lower value 1.07 | locus YDL192W, strain arf1, stronger effect = lower value 1.01 | locus YDR001C, strain nth1, stronger effect = lower value 1.01 | locus YDR069C, strain doa4, stronger effect = lower value 1.01 | locus YDR137W, strain rgp1, stronger effect = lower value 1.03 | locus YDR159W, strain sac3, stronger effect = lower value 0.982 | locus YDR195W, strain ref2 0.986 | locus YDR297W, strain sur2, stronger effect = lower value 1.04 | locus YDR318W, strain mcm21, stronger effect = lower value 0.995 | locus YDR334W, strain swr1, stronger effect = lower value 1 | locus YDR335W, strain msn5, stronger effect = lower value 1.02 | locus YDR388W, stronger effect = lower value 1.05 | locus YDR392W, strain spt3, stronger effect = lower value 0.955 | locus YEL003W, strain gim4, stronger effect = lower value 1.03 | locus YEL037C, strain rad23, stronger effect = lower value 1.01 | locus YEL061C, strain CIN8 (second series), stronger effect = lower value 1.01 | locus YER111C, strain swi4, stronger effect = lower value 1 | locus YER155C, strain BEM2 (second series), stronger effect = lower value 1.05 | locus YER155C, strain BEM2, stronger effect = lower value 1 | locus YER167W, strain BCK2, stronger effect = lower value 0.917 | locus YFR010W, strain ubp6, stronger effect = lower value 1 | locus YGL078C, strain dbp3, stronger effect = lower value 1.04 | locus YGL086W, strain mad1, stronger effect = lower value 0.993 | locus YGL167C, strain pmr1, stronger effect = lower value 0.993 | locus YGL173C, strain kem1, stronger effect = lower value 0.998 | locus YGL227W, strain vid30, stronger effect = lower value 1.01 | locus YGL240W, strain doc1, stronger effect = lower value 1 | locus YGL253W, strain hxk2, stronger effect = lower value 0.981 | locus YGR078C, strain PAC10, stronger effect = lower value 0.898 | locus YGR135W, strain pre9, stronger effect = lower value 1.1 | locus YHR013C, strain ard1, stronger effect = lower value 0.989 | locus YHR027C, strain rpn1, stronger effect = lower value 1.06 | locus YHR079C, strain IRE1 (second series), stronger effect = lower value 1.06 | locus YHR142W, strain chs7, stronger effect = lower value 1.03 | locus YIL125W, strain kgd1, stronger effect = lower value 1.03 | locus YIR030C, strain dcg1, stronger effect = lower value 1.06 | locus YJL092W, strain hpr5, stronger effect = lower value 1.01 | locus YJL095W, strain BCK1, stronger effect = lower value 0.926 | locus YJL115W, strain asf1, stronger effect = lower value 1 | locus YJL129C, strain trk1, stronger effect = lower value 1.02 | locus YJL134W, strain LCB3, stronger effect = lower value 0.948 | locus YJL154C, strain vps35, stronger effect = lower value 1.02 | locus YJL164C, strain tpk1, stronger effect = lower value 1.03 | locus YJL166W, strain qcr8, stronger effect = lower value 1.04 | locus YJL168C, strain set2, stronger effect = lower value 1.03 | locus YJL187C, strain SWE1 (second series), stronger effect = lower value 0.885 | locus YJL187C, strain SWE1, stronger effect = lower value 1.05 | locus YKL009W, strain mrt4, stronger effect = lower value 1.04 | locus YKL068W, stronger effect = lower value 1.01 | locus YKL085W, strain MDH1 (second series), stronger effect = lower value 1 | locus YKL085W, strain MDH1, stronger effect = lower value 1 | locus YKL160W, strain elf1, stronger effect = lower value 1 | locus YKR026C, strain gcn3, stronger effect = lower value 1 | locus YLL001W, strain dnm1, stronger effect = lower value 0.976 | locus YLR027C, strain aat2, stronger effect = lower value 1.03 | locus YLR039C, strain RIC1, stronger effect = lower value 0.891 | locus YLR102C, strain apc9, stronger effect = lower value 1.06 | locus YLR221C, strain rsa3, stronger effect = lower value 1.04 | locus YLR258W, strain gsy2, stronger effect = lower value 1.03 | locus YLR262C, strain YPT6 (second series), stronger effect = lower value 1.02 | locus YLR262C, strain YPT6, stronger effect = lower value 0.874 | locus YLR268W, strain sec22, stronger effect = lower value 1.05 | locus YLR320W, strain mms22, stronger effect = lower value 0.999 | locus YLR330W, strain CHS5, stronger effect = lower value 0.924 | locus YLR342W, strain FKS1, stronger effect = lower value 1.05 | locus YLR357W, strain rsc2, stronger effect = lower value 0.992 | locus YLR370C, strain arc18, stronger effect = lower value 1.01 | locus YLR371W, strain rom2, stronger effect = lower value 1.01 | locus YML120C, strain ndi1, stronger effect = lower value 1.07 | locus YMR058W, strain fet3, stronger effect = lower value 1.02 | locus YMR125W, strain sto1, stronger effect = lower value 1.02 | locus YMR205C, strain PFK2, stronger effect = lower value 1.01 | locus YMR223W, strain ubp8, stronger effect = lower value 1.05 | locus YMR231W, strain pep5, stronger effect = lower value 1 | locus YMR307W, strain GAS1, stronger effect = lower value 0.818 | locus YNL067W, strain RPL9B, stronger effect = lower value 0.988 | locus YNL071W, strain lat1, stronger effect = lower value 1.02 | locus YNL209W, strain ssb2, stronger effect = lower value 1.05 | locus YNL233W, strain BNI4, stronger effect = lower value 0.915 | locus YNL248C, strain rpa49, stronger effect = lower value 0.984 | locus YNL250W, strain rad50, stronger effect = lower value 1.03 | locus YNL271C, strain bni1, stronger effect = lower value 1.04 | locus YNL298W, strain CLA4, stronger effect = lower value 1.04 | locus YNL307C, strain MCK1, stronger effect = lower value 1.03 | locus YNL322C, strain KRE1 (second series), stronger effect = lower value 1.05 | locus YNR049C, strain mso1, stronger effect = lower value 1.01 | locus YNR052C, strain pop2, stronger effect = lower value 1.07 | locus YOL012C, strain htz1 0.869 | locus YOR001W, strain rrp6, stronger effect = lower value 1.01 | locus YOR069W, strain VPS5, stronger effect = lower value 0.935 | locus YOR080W, strain dia2, stronger effect = lower value 1.03 | locus YOR083W, strain WHI5, stronger effect = lower value 1.06 | locus YOR106W, strain vam3, stronger effect = lower value 1.08 | locus YOR184W, strain ser1, stronger effect = lower value 1.07 | locus YOR265W, strain rbl2, stronger effect = lower value 1.05 | locus YOR270C, strain vph1, stronger effect = lower value 0.972 | locus YOR290C, strain snf2, stronger effect = lower value 1.03 | locus YOR316C, strain cot1, stronger effect = lower value 1.07 | locus YPL051W, strain arl3, stronger effect = lower value 0.976 | locus YPL078C, strain atp4, stronger effect = lower value 1.03 | locus YPL106C, strain sse1, stronger effect = lower value 1.02 | locus YPR119W, strain clb2, stronger effect = lower value 1.05 | locus YPR167C, strain met16, stronger effect = lower value 1 | strain wtn01, stronger effect = lower value 1.03
